# Reference: PubChem BioAssay (NCATS)
# Values without a mark were called inactive. Records with an inconclusive call do not appear. Entries that show only a call come without a potency. Calls of active or inactive are those of the source. The call rests on the fitted dose curve; in most records, active means well fitted curve in the direction sought with a large enough effect; inconclusive means small, poorly fitted or top-dose-only effect, or another doubt; inactive means no such curve, though single readings can be large; an effect the other way counts as inactive or inconclusive.
# Key:
# [1] = qHTS Assay for Identifying Gametocytocidal Compounds (AID 743244); further: potency means the concentration at half of the fitted maximal effect;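 on max response: actives lower the fluorescent signal which means gametocytes are killed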; conditions: P. falciparum 3D7 stage III-V gametocytes, alamarBlue, 72 h; max response: active compounds read low
# Procedure, shortened: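 P. falciparum 3D7 stage III–V gametocytes (20,000 cells/well) were exposed to compounds for 72 h at 37 °C, 5% CO2. AlamarBlue was then added for 24 h; decreased resorufin fluorescence (Ex 525/Em 598 nm) indicated loss of viability.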
# [2] = qHTS assay for measurement of the activity of small molecule inhibitors on Zika virus induced Caspase-3 activity in human iPSC derived neural progenitor cells (hNPCs) (AID 1224857); further: nearly all actives have a fitted effect of over 65% in size; further: potency means the concentration at half of the fitted maximal effect
# Procedure, shortened: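 hNPCs seeded 350 cells/well, cultured 16–20 h; compounds added 1 h before ZIKV (2 FFU/cell), 37 C 6 h. Caspase-Glo 3/7 luminescence after 30 min RT; % inhibition from induction scaled to uninfected (0%) and infected (100%) wells.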
# [3] = qHTS assay for measurement of the activity of small molecule inhibitors on Zika virus induced Caspase-3 activity in human astrocytoma cells (AID 1224859)
# Procedure, shortened: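 Luminescence read-out (Caspase-Glo 3/7, 30 min RT) of caspase activity in SNB-19 cells infected 6 h with ZIKV, 2 FFU/cell, after 1 h compound pretreatment; % inhibition from induction normalised to uninfected (0%) and infected (100%) wells.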
SMILES,max response [1],Potency [2],outcome [3],Potency [1]
O=C1OC(CN2CCOCC2)CN1/N=C/c1ccc([N+](=O)[O-])o1 (centres undefined),-7.98%,inactive,inactive,–
COc1cc(C(=O)NCc2ccc(OCCN(C)C)cc2)cc(OC)c1OC,1.8%,inactive,inactive,–
CC(=O)Nc1ncc([N+](=O)[O-])s1,-10.1%,inactive,inactive,–
CCN1/C(=C/C=C/c2sc3ccccc3[n+]2CC)Sc2ccccc21,–,3160 nM (active),inactive,1580 nM (active)
O=C1[C@H](CC[C@H](O)c2ccc(F)cc2)[C@@H](c2ccc(O)cc2)N1c1ccc(F)cc1,4.75%,inactive,inactive,–
CCO[C@@H]1O[C@H](C(COCc2ccccc2)OCc2ccccc2)[C@H](OCc2ccccc2)[C@H]1O (some centres undefined),-9.56%,inactive,inactive,–
Nc1nc(Cl)nc2c1ncn2[C@@H]1O[C@H](CO)[C@@H](O)[C@@H]1F,14.9%,inactive,inactive,–
N#CCC(=O)NN,-7.78%,inactive,inactive,–
O=S(=O)(O)c1ccc(O)cc1,19.1%,inactive,inactive,–
NS(=O)(=O)c1cc2c(cc1Cl)NC(CC1CCCC1)NS2(=O)=O (centres undefined),17.3%,inactive,inactive,–
C#C[C@]1(OC(C)=O)CC[C@H]2[C@@H]3CCC4=C/C(=N/O)CC[C@@H]4[C@H]3CC[C@@]21CC,-2.23%,inactive,inactive,–
CC(=O)OCC(=O)[C@H]1CC[C@H]2[C@@H]3CCC4=CC(=O)CC[C@]4(C)[C@H]3CC[C@]12C,-7.41%,inactive,inactive,–
NC(=S)N/N=C/c1cccnc1,-11.6%,inactive,inactive,–
C[C@@]12C(=O)OC(=O)[C@]1(C)C1CCC2O1,-5.31%,inactive,inactive,–
C[C@@H](O)[C@H]1C(=O)N2C(C(=O)O)=C([C@H]3CCCO3)S[C@H]12,-9.42%,inactive,inactive,–
O=C(N/N=C/c1ccc([N+](=O)[O-])o1)c1ccc(O)cc1,–,inactive,inactive,1120 nM (active)
COc1ccc(C(=O)c2ccccc2O)c(O)c1,14.9%,inactive,inactive,–
O=C(O)C(Cc1cc(I)c(O)c(I)c1)c1ccccc1 (centres undefined),-2.86%,inactive,inactive,–
